Measured values taken from PubChem BioAssay (NCI).
This is part of a sample that, as a whole, favours compounds with a hit. Of some 79,000 tested, about 15% had one in any assay. A number with no mark means an inactive call. Active and inactive are the calls of the source. Rule as the data show it: active = growth inhibition above about 70%; inactive = the rest. *1 amine or outer side, *2 acyl side, *3 side chain or, on linkers, in order; H or OH if unused. Where a SMILES comes first, the peptide text is derived from it. [ ]: non-standard residue; d: D form. The star is where a group is joined. X17 = CC(=O)N(C)SCC(N[*:1])C(=O)[*:2]; Fmoc = O=C(OCC1c2ccccc2-c2ccccc21)*; For = O=C*

What was measured:
[1] = NCI Yeast Anticancer Drug Screen. Data for the rad50 strain (AID 155);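 also: 0% = growth of vehicle-only cultures of the same strain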; details: S. cerevisiae rad50 strain growth inhibition; at 50.0 µM; active compounds read high
Outline: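 DNA repair mutant yeast, compound exposure, growth read-out; inhibition is taken relative to vehicle.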

[2] = NCI Yeast Anticancer Drug Screen. Data for the mec2-1 strain (AID 157); details: S. cerevisiae mec2-1 strain, at 50.0 µM, active compounds read high
Outline: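 Yeast mec2-1 mutant treated with compound. Readout: growth inhibition vs vehicle controls.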

[3] = NCI Yeast Anticancer Drug Screen. Data for the sgs1 mgt1 strain (AID 161);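 also: 0% = growth of cultures given vehicle only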; details: S. cerevisiae sgs1 mgt1 strain, at 50.0 µM, active compounds read high
Outline: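 Inhibition of yeast growth, normalised to vehicle-treated controls, is reported for a strain bearing genetic alterations in DNA damage repair.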

[4] = NCI Yeast Anticancer Drug Screen. Data for the cln2 rad14 strain (AID 165);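 also: 0% = growth equal to vehicle treated cultures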; details: S. cerevisiae cln2 rad14 strain, at 50.0 µM, active compounds read high
Outline: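 cln2 rad14 yeast strain; compound exposure; growth inhibition read vs vehicle controls.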

[5] = NCI Yeast Anticancer Drug Screen. Data for the bub3 strain (AID 167); details: S. cerevisiae bub3 mutant strain, at 50.0 µM, active compounds read high
Outline: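 In this screen, a yeast mutant lacking normal mitotic checkpoint function is challenged with compound. Relative growth versus vehicle gives the inhibition value.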

[6] = NCI Yeast Anticancer Drug Screen. Data for the mlh1 rad18 strain (AID 175); details: S. cerevisiae mlh1 rad18 strain growth inhibition; at 50.0 µM; active compounds read high
Outline: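 Yeast w/ defined DNA-repair lesions; compound exposure; growth vs vehicle controls → % inhibition.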

SMILES	growth inhibition [1]	growth inhibition [2]	growth inhibition [3]	growth inhibition [4]	growth inhibition [5]	growth inhibition [6]
CCOC(=O)CCC1(C(=O)OCC)CCCC1=O (stereo not given)	-12.9%	-21.3%	-27.4%	-9.7%	10.6%	-19.3%
NC1C([O-])OC(CO)C(O)C1O.O=C1OC(C(O)CO)C([O-])=C1[OH2+].[Cu+2] (stereo not given)	-0.4%	-0.15%	-19.6%	-8.25%	-1.55%	-12.8%
COc1cc2c(cc1OC)C(=O)/C(=C/c1ccc([N+](=O)[O-])cc1)CC2	-50.2%	-56.5%	-11.9%	-38.2%	-28%	-33.9%
COC(=O)/C=C1\SC(OC)(N(C)c2ccccc2)N(C)C1=O (stereo not given)	-25.6%	9.6%	22.7%	-10.4%	-0.8%	19.1%
CC(=O)c1cc2c(cc1C(C)C)CC[C@H]1[C@](C)(C#N)CCC[C@]21C	1%	-1.15%	1.25%	-26.6%	15.9%	31.3%
CC(=O)OCC1OC(SC2=NC(=O)CS2)C(OC(C)=O)C(OC(C)=O)C1OC(C)=O (stereo not given)	3.3%	-1.8%	1.45%	-6.6%	-8.85%	17.4%
Cc1cccc(Cl)c1NC(=O)CN(C)C	21.4%	-0.55%	17.7%	10.4%	19.6%	24.7%
CC(=O)Oc1c(C)cc(C(=O)CO)cc1C	34.7%	15.4%	27.7%	6.75%	14.4%	31.8%
COC(=O)/C(C)=C1\C=C(C)CC(C)(C)C1	-4.3%	-25.1%	-10.6%	1%	-23.9%	-2.3%
COc1ccc(C2=NN(C(C)=O)c3nc4ccccc4nc3O2)cc1	-25.2%	-28.8%	-20%	-5.9%	-24.6%	-12.6%
CCOC(=O)C1=C(Nc2cccc3ccccc23)OC/C1=N\NC(=O)c1ccccc1O	24.2%	28.6%	20.3%	14.8%	27.8%	12.8%
C=C(C)C(O)C(O)c1c(OC)ccc2ccc(=O)oc12 (stereo not given)	-3.65%	-4.25%	-50.7%	14.1%	-5.55%	-4.4%
O=[N+]1C=CC(=NN=c2ccn([O-])cc2)C=C1	33.9%	15.5%	8.65%	14.6%	8%	26.9%
CC(=O)N(C)SCC(NC(=O)C(Cc1ccccc1)NC(=O)OCC1c2ccccc2-c2ccccc21)C(=O)NC(Cc1ccccc1)C(=O)NC(Cc1cn(C=O)c2ccccc12)C(=O)NC(CCCCNC(=O)OCC1c2ccccc2-c2ccccc21)C(=O)NC(C(=O)NC(CSN(C)C(C)=O)C(=O)NC(C(N)=O)C(C)O)C(C)O (stereo not given) (Fmoc-F[X17]FW(For)K(Fmoc)T[X17]T-NH2; configuration not given here)	86.7% (active)	81.3% (active)	65.1%	82.2% (active)	82.2% (active)	84% (active)
CN(C)CCN1C(=O)c2c(c3cccn3c3c2cnn3-c2ccccc2)C1=O	36.8%	12.1%	34%	-43%	4.9%	32.6%
CN1C=CC=CC1=C1C(=O)c2ccccc2C1=O	26.8%	12.6%	17.2%	35.6%	-2.1%	23.2%
CCOC(=O)CC(=O)Nc1cc(C)cc(C)n1	2.1%	14.5%	9.5%	32.6%	25.1%	5.7%
Cc1cc2c(C(C)C)c(O)c(O)c(C=Nc3ccccc3)c2c(O)c1-c1c(C)cc2c(C(C)C)c(O)c(O)c(C=Nc3ccccc3)c2c1O	1.45%	34%	49.6%	-23%	-2.3%	52.8%
CCOC(=O)N1Cc2cc3ccccc3nc2C1CC(=O)O (stereo not given)	-14.8%	11.9%	-3.6%	-28.1%	-1.65%	-24.8%
CCCCCCCCCCCCCCCCN=C1C=Cc2ccccc2C1=NCCCCCCCCCCCCCCCC	-0.45%	6.4%	11.6%	11.6%	5.95%	4.4%

SMILES	growth inhibition [1]	growth inhibition [2]	growth inhibition [3]	growth inhibition [4]	growth inhibition [5]	growth inhibition [6]
Cc1ncc2c(n1)CCC1=C2OS(=O)(=O)CC1N(C)C (stereo not given)	-24.1%	-0.45%	-3.3%	1.6%	-10.1%	-22.4%
O=C(NC1COB(c2cccc([N+](=O)[O-])c2)OC1c1ccc([N+](=O)[O-])cc1)C(Cl)Cl (stereo not given)	12.8%	27.9%	5.65%	-23.9%	15.7%	63.5%
CC(=O)c1nc(C#N)c(N)o1	1.9%	-3.55%	-17.7%	20.8%	-20.2%	-23.4%
CCN(CC)/N=C\c1c2ccccc2cc2ccccc12	19.8%	11.2%	7.7%	9.4%	13.3%	60.4%
O=[N+]([O-])c1ccc(C=C2C=c3ccccc3=C2)cc1	5.8%	1.1%	-14.4%	-28.9%	5.3%	7.3%
CN1C/C(=C\c2ccco2)c2nc(N)nc(-c3ccco3)c2C1	-6.15%	-3.35%	8.9%	35.5%	6.85%	-4.15%
CCCC(=O)n1[nH]c(=O)n(-c2ccc(Cl)cc2)c1=O	5.15%	-12.3%	19.8%	3.25%	-2.1%	-10.3%
CSC(=S)n1nc(-c2ccccc2)c(N=Nc2cccc(Cl)c2Cl)c1-c1ccccc1	90.2% (active)	95.5% (active)	94% (active)	94.5% (active)	93% (active)	95.2% (active)
CCSc1nc(C)cc(=O)[nH]1	28%	-1.35%	9.6%	6.15%	13.2%	27.9%
CC(=O)OCC1COC(C)(c2ccccc2)O1 (stereo not given)	4.65%	0.3%	-6.65%	3.7%	4.15%	-9.55%
CCOC(=O)C(Cc1ccccc1C)(NC(C)=O)C(=O)OCC	6.65%	-0.25%	7.35%	4.1%	1.4%	-11.2%
CC(C)CC(=O)OC1=C(OC(=O)CC(C)C)C(=O)C(OC(=O)CC(C)C)=C(OC(=O)CC(C)C)C1=O	36.9%	15.3%	39.3%	29.6%	7.9%	25.3%
O=C(Cc1ccccc1)NN1C(=O)/C(=C\c2ccc(O)cc2)SC1=Nc1ccccc1	5.5%	-1.05%	28.9%	4.4%	-9.75%	19.9%
Cc1cc2c(cc1C)N1C(Cl)=C3CCCCC3=C(C#N)C1N2 (stereo not given)	30.7%	30.4%	20.5%	28.3%	13.9%	-8.95%
CC1=CN2C(c3ccc(Cl)cc3)=NON(c3ccc(C)cn3)C2C=C1 (stereo not given)	-21.6%	-4.75%	0.65%	-50.8%	5.25%	8.35%
CCCCCCCCCCCCSCCO	20.9%	10.8%	39%	31.4%	17.1%	39%
O=[N+]([O-])c1ccc(N=N/C(Cc2ccccc2)=N\Nc2ccccc2)cc1	31.4%	12.9%	-0.2%	22.6%	-10.4%	4.65%
CCSc1sc(=Nc2ccc(N=c3sc(C)c(SC)s3)cc2)sc1-c1ccc(C)cc1	-33.6%	-0.75%	-11.2%	-39.1%	2.25%	-5.2%
Cc1cccc(NC(=O)Nc2cccc(Cl)c2Cl)n1	15.9%	13.7%	13.6%	15.1%	23.9%	18.6%
COc1cccc(CCN(CCOC(N)=O)CCOC(N)=O)c1OC	-10.1%	-5.25%	2.9%	-7.35%	-4.85%	-2.65%
